The results in this text go back to PubChem BioAssay AID2233 (The Scripps Research Institute Molecular Screening Center, 2010).

Each structure is given as a SMILES string. Some of the results follow. Activity calls are given as the source filed them.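 Rule for the calls: active = mean inhibition across replicates above the hit cutoff set in the primary screen (cut at about 15% in these data); inactive = the rest.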

The assay deals with Acyl-protein thioesterase 1 (Homo sapiens) (UniProt O75608). Kind of assay: inhibition of human lysophospholipase 1 – biochemical, fluorescence polarization, FP-Rh probe ABPP, counter-screen for PME1 inhibitor project, confirmation (AID 2233).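 Note: loss of FP-Rh probe labeling of LYPLA1 seen as lower polarization; 0% = LYPLA1 with DMSO and 100% = wells lacking LYPLA1 enzyme.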 Particulars: recombinant LYPLA1, FP-Rh probe fluorescence polarization; at 5.9 µM; stronger effect = higher value. (In general: Polarisation of emitted light reports the rotation of a fluorescent probe.)
Chain of Acyl-protein thioesterase 1 (Homo sapiens) (O75608 whole entry, looked up): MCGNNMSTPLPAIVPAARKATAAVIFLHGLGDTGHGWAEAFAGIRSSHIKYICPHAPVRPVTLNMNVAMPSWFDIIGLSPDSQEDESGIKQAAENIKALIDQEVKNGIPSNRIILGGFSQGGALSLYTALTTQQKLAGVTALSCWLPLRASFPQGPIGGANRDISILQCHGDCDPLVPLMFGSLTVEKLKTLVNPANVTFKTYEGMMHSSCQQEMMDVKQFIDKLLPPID
For `COc1ccc(N2CC(C(=O)NCCN3C(=O)S/C(=C\c4cccnc4)C3=O)CC2=O)c(OC)c1` (stereo not drawn), the inhibition was 1.04% (inactive).
Next, `CCN1C(=O)/C(=C2/Sc3ccccc3N2CCCS(=O)(=O)O)SC1=S`: 9.65% (inactive); `O=c1[nH]n(-c2cccc(Cl)c2)c2ncccc12`: 2.75% (inactive).
The same measure for `CCOc1ccccc1N1CCN(C(=O)c2ccc3[nH]c(C)c(C)c3c2)CC1`: 29.3% (active); for `CCOc1ccc(C(=O)NC(=S)Nc2ccc(N3CCOCC3)c(Cl)c2)cc1[N+](=O)[O-]`: 24.6% (active).
Next, `O=C(COc1ccc(Cl)cc1)N1CCN(c2cccc(C(F)(F)F)c2)CC1`: 31.6% (active).
With `O=C(CN1CCN(c2cccc(Cl)c2)CC1)Nc1ccc(S(=O)(=O)N2CCOCC2)cc1`, the inhibition is 23.3% (active).
Next, `COc1ccc(-c2nc(CS(=O)CC(=O)NCc3ccccn3)c(C)o2)cc1` (stereo not drawn): 16.5% (active).
Regarding `CCN1CCN(CCNC(=O)c2ccc3c(c2)NC(=O)/C(=C\c2ccc(OC)c(OC)c2)S3)CC1`, the inhibition is 19.4% (active).
In the case of `CN(CCOc1ccccc1)C(=O)c1cc(COc2c(F)cccc2F)on1`, the inhibition is 12.1% (inactive).
The same measure for `Cc1ccc(S(=O)(=O)N2CCC(C(=O)N[C@@H](C)C(=O)NCc3ccco3)CC2)cc1`: 2.78% (inactive).
For `CCCCn1c(N)c(N(CCC(C)C)C(=O)CC2OC(=O)c3ccccc32)c(=O)[nH]c1=O` (stereo not drawn), the inhibition was 0.51% (inactive).
On to `COc1ccccc1C(=O)NC(CCSC)C(=O)N1CCN(C/C=C/c2ccccc2)CC1` (stereo not drawn), for which the inhibition is 19.9% (active).
Next, `O=C(c1ccc(-c2ccccc2)cc1)C1CCCN(C(=O)c2cncs2)C1` (stereo not drawn): 30.7% (active); `Cc1cccc(N2CCN(C(=O)CN(C)S(=O)(=O)c3ccc4c(c3)CCC(=O)N4)CC2)c1C`: 26.9% (active); `COCCOC(=O)c1sc(=S)n(CCOC)c1N`: 13.4% (inactive).
The same measure for `COc1cccc(NC(=O)N2CCCC2C(=O)NC2CCCCC2)c1` (stereo not drawn): 2.88% (inactive).
Next, `O=C(CCn1c(SCC(=O)c2ccccc2)nc2ccccc2c1=O)NCc1ccc(F)cc1`: -4.57% (inactive); `O=c1[nH]n(-c2ccc([N+](=O)[O-])cc2)c(=O)c2ccccc12`: 17.7% (active).
Regarding `C=CCNC(=O)c1sc(SC)cc1-c1ccc(Cl)cc1`, the inhibition is 23.5% (active).
Next, `CCC(=C/c1sc2ccc3ccccc3c2[n+]1C)/C=C1\Sc2ccc3ccccc3c2N1C`: 78.8% (active).
Consider `Cc1ccc(N2CCN(C3=NC(=O)/C(=C\c4cccs4)S3)CC2)cc1`, for which the inhibition was 37% (active).
`CSc1c(SCc2ccccc2)cnn(Cc2ccccc2)c1=O`: the inhibition was 2.84% (inactive).

By inhibition is commonly meant the drop in the measured response relative to a control, in per cent.
